# Screening data as filed in PubChem.
# KLF5 inhibitor: kruppel-like factor 5 inhibition; inhibition, % at 5 µM; DLD-1 KLF5 promoter-luciferase reporter, luminescence; hit rate 0.23% among 290,000;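 active = inhibition above a per-plate limit of that plate's mean compound inhibition plus 3 SD, cut at about 60% in these data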;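 also: 0% = DMSO wells and 100% = LY294002 at 200 µM; higher means less KLF5 promoter-driven luciferase light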
# aSyn UTR inh: MLPCN primary screen, SNCA 5' untranslated region | alpha-synuclein 5'UTR reporter, inhibitor activity | inhibition, % (tested at 7.5 µM) | hit rate 0.82% among 300,000 | AID 1813; in the data active = inhibition above about 60%; inconclusive = no clear call, values can overlap the other calls;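 also: H4 neuroglioblastoma cells stably carrying SNCA 5'UTR luciferase fusion; 0% = DMSO wells and 100% = positive control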
# Ba/F3 V617F tox: reduce viability of Ba/F3 cells dependent on JAK2V617F. Ba/F3 EpoR-JAK2V617F viability, ATP luminescence. inhibition, % at 5.6 µM. hit rate 1.1% among 220,000;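 active = inhibition above the campaign mean plus 3 SD over all tested compounds, cut at about 24% in these data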;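 also: cytokine-independent growth of Ba/F3 cells driven by EpoR plus mutant JAK2; 0% = DMSO-treated cells and 100% = JAK inhibitor I control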
# BaF3 parental: parental Ba/F3 viability inhibition as JAK2V617F counter-screen. AID 1486. CellTiter-Glo ATP luminescence. inhibition, % at 5.6 µM. hit rate 1.1% among 220,000;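 active = inhibition above a per-campaign cutoff, the mean inhibition of all tested compounds plus 3 SD, cut at about 27% in these data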;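 also: 0% = DMSO wells and 100% = JAK Inhibitor I control wells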
# IEC-6 cytotox: kills IEC-6 intestinal cells in KLF5 counter-screen; IEC-6 cytotoxicity, luminescence viability; AID 1825; hit rate 0.78% among 290,000; inhibition, % at 5 µM; in the data active = inhibition above about 22%;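 also: 0% = plate median of test compound wells and 100% = cytotoxic reference compound wells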
# APP transl inh: APP translation inhibition; SH-SY5Y APP 5'UTR-luciferase reporter, luminescence; inhibition, % at 2 µM; hit rate 0.82% among 190,000;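 active = inhibition above a set limit, derived from the sample mean plus 3 SD, cut at about 45% in these data; inconclusive = one replicate passes the limit while the other fails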
# * hit, by the source's call; ? = inconclusive; / = no result shown. Shown are actives, neighbours in structure and some others; about 2.1% of the full set was active somewhere.
SMILES,KLF5 inhibitor,aSyn UTR inh,Ba/F3 V617F tox,BaF3 parental,IEC-6 cytotox,APP transl inh
C=Cn1cc[n+](CC(=O)c2ccc(Cl)c(Cl)c2)c1,-10,21,/,/,-1,/
CCOC(=O)N1CCN(C(=O)c2cccc(S(=O)(=O)Nc3ccc(Br)cc3)c2)CC1,/,6,/,/,/,/
CCN(CC1CCCO1)C(=O)CCc1nnc(Cc2ccc3c(c2)OCO3)o1 (stereo unspecified),-18,-11,6,82*,2,-12
Cc1cc(N2C(=O)C=CC2=O)c([N+](=O)[O-])cc1C,-22,21,-2,3,5,62*
CCCCCCCCSc1nnc(-c2ccc(OC)cc2)o1,-7,111*,0,1,-3,5
CC(=O)c1c(C)oc2ccc(N(C(C)=O)S(=O)(=O)c3cccc4cccnc34)cc12,-11,-29,27*,37*,7,/
Cc1cc(C(=O)N/N=C/c2cccs2)n[nH]1,-41,-83,-2,0,1,-65
C=CCNc1nc2c(c(=O)n(C)c(=O)n2C)n1Cc1ccc(F)cc1,-40,6,40*,40*,-1,1
O=C(CCc1ccccc1)NC(c1cccs1)c1cc(Cl)c2cccnc2c1O (stereo unspecified),-14,88*,-1,1,-4,68*
CCOc1ccc(S(=O)(=O)NCc2ccncc2)cc1NC(=O)c1ccccc1F,-16,-4,/,/,3,/
CCC(=O)Nc1nc2ccccc2n1CCN1CCOCC1,-29,-31,-3,1,-2,-20
Cc1cc(N/C(=N\S(=O)(=O)c2ccc(F)cc2F)c2ccccc2)no1,-12,19,0,2,-6,68*
COc1ccc(NC(=O)C2Cc3cccc(OC)c3O/C2=N\O)cc1 (stereo unspecified),9,-4,/,/,4,/
Oc1ccc(Nc2nc3ccccc3nc2Nc2ccc(O)cc2)cc1,55,108*,93*,100*,21,87*
CCN1C(=O)c2cccc3c(Cl)ccc(c23)C1=O,-3,-9,3,7,3,-11
COc1ccc(COc2cc(-c3cccc(OC)c3)nc3ccc(NC(=O)c4ccc(C)cc4)cc23)cc1,24,2,5,11,8,8
O=C(Nc1ccc(Cl)c(Cl)c1)Nc1ccc(N2CCCC2)c(S(=O)(=O)Nc2ccccc2Cl)c1,13,95*,-2,0,-5,-5
CCOC(=O)c1cnn(-c2nc(OCC)cc(OCC)n2)c1C,-19,27,2,6,2,-1
COc1ccc(NC(=O)c2ccccn2)cc1OC,-58,-88,0,6,0,-44
Cn1c(-c2ccc3ccccc3n2)[n+](C)c2ccccc21,8,-65,89*,63*,4,/
Cc1cc(C)cc(Cn2ncc(Cl)c(Cl)c2=O)c1,-6,35,-2,3,-4,58*
COc1ccc(O)c(/C=N/NC(=S)Nc2cccc(S(=O)(=O)N(C)C)c2)c1,12,74*,6,8,0,60*
CC(=O)Nc1ccc(C(=O)N/C(=C/c2ccccc2)C(=O)Nc2cccc(C(=O)O)c2)cc1,-4,7,-3,-2,9,0
COc1ccccc1NS(=O)(=O)c1cc(NC(=O)Nc2cccc(C)c2)ccc1N1CCCCC1,-18,-8,1,8,-15,-27
NS(=O)(=O)c1ccc(CCNc2ccnc3cc(Cl)ccc23)cc1,-9,-7,/,/,6,/
SMILES,KLF5 inhibitor,aSyn UTR inh,Ba/F3 V617F tox,BaF3 parental,IEC-6 cytotox,APP transl inh
CS(=O)(=O)Nc1ccc(S(=O)(=O)N2CCCC2)cc1,-6,15,0,90*,7,-4
COc1ccccc1NC1CCCCC1NS(=O)(=O)c1ccccc1 (stereo unspecified),-10,1,/,/,-5,/
Nc1c(Cl)ncnc1NCCc1ccc(O)cc1,-20,-17,5,29*,6,/
O=C1Nc2ccccc2N(O)N1c1cc(-c2ccc(Cl)cc2)[nH]n1,-9,1,-5,1,-3,-15
COc1ccc(-c2coc3cc4oc(=O)c5ccccc5c4cc23)cc1F,-36,81*,-3,1,-1,96*
CNC(=S)N/N=C(\C)c1ccc(N2CCOCC2)cc1,22,-55,96*,41*,4,-31
Cc1ccsc1C(=O)N1CCCC(CO)(Cc2ccccc2F)C1 (stereo unspecified),-23,2,/,/,-8,/
COc1ccccc1-c1noc(-c2ccccc2C(=O)NCC2CCCO2)n1 (stereo unspecified),-15,0,/,/,3,/
COC(=O)Cn1cc(C(=O)OC)c2ccccc21,-21,14,8,12,-2,6
Fc1ccc2[nH]c3c(N4CCc5ccccc5C4)ncnc3c2c1,-29,22,44*,55*,12,/
Cc1ccc(OCCN2CCN(c3ncnc4sc(C)c(C)c34)CC2)cc1,-9,-4,9,28*,4,/
Nn1c(Nc2ccccc2)nc2sc3c(c2c1=O)CCC3,-36,-61,-4,-1,22*,-34
C=CCSc1nc(-c2ccc(OC)cc2)c(C#N)c(=O)n1CC=C,-32,3,-1,0,-3,8
CC(C)(C)NC(=O)C(=O)NCc1ccccn1,-18,-27,-1,2,-2,-8
O=C(Nc1ccc([N+](=O)[O-])cc1)C(=O)Nc1cccc(C(=O)O)c1,81*,102*,7,9,10,/
CCNC(=O)NC(=O)C(C)OC(=O)Cc1coc2cc3c(cc12)CCC3 (stereo unspecified),10,8,0,7,-2,-14
Cn1cc(CNCc2ccc(OC(F)(F)F)cc2)c(-c2ccc3c(c2)OCCO3)n1,-14,5,47*,40*,14,-10
O=C1NCCN/C1=C\C(=O)c1ccccc1,-51,6,-1,1,3,74*
O=[N+]([O-])c1ccccc1C1Nc2cccc3cccc(c23)N1,10,-27,79*,100*,11,14
N#Cc1sc2nc(N3CCCCC3)c3c(c2c1N)CCCC3,2,50,-1,5,-2,9
N#Cc1c(NC(=O)CSc2ncn[nH]2)sc2c1CCCCC2,2,82*,0,4,3,79*
N#CC(C#N)=C1C=CC=CN1/C(=C\c1ccccc1)C(=O)c1cccs1,-16,-9,-4,-2,3,-6
O=C(O)CC(Cc1ccccc1)(C(=O)O)c1ccccc1 (stereo unspecified),-17,2,/,/,-10,/
COc1ccc(NC2=CC(=O)CC(c3ccccc3)C2)c(OC)c1 (stereo unspecified),38,12,39*,43*,17,4
N#C/C(=C/c1ccc(N2CCOCC2)o1)c1ccc(Br)cc1,10,-284,58*,62*,-1,10
O=C(NCc1cccc(Cl)c1)c1cc(COc2ccc3ncccc3c2)on1,-5,6,2,4,5,3
Cc1ccc(C(=O)Nc2ncc3c(Cl)cccc3n2)cc1,-52,65*,16,13,12,-141
O=C(Nc1ccc(N2CCOCC2)cc1)c1cnccn1,44,67*,/,/,8,/
O=c1c2ccc([N+](=O)[O-])c3cccc(c32)c2nc3ccccc3n12,-9,79*,4,6,8,-8
Cc1nn(CCCC(=O)NCCc2ccc(Cl)cc2)c(=O)c2nn(-c3ccccc3)c(C)c12,-19,24,/,/,-9,/
